This is part of a sample that, as a whole, favours compounds with a hit. Of some 83,000 tested, about 20% had one in any assay.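 Results are percent growth after 48 hours of single-concentration exposure. 100 means growth as in untreated cells, lower positive values show inhibition; negative values down to -100 show cell death.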 Values without a mark were called inactive. The source made the active and inactive calls. The calls were made as follows: active = growth percent below 10; inactive = the rest.
Tests used:
Assay in all cases: NCI-60 one-dose screen, 48 h (100 = growth as untreated, 0 = no growth, -100 = all killed)
Details in all cases: 10 µM unless noted
SK-MEL-2 melanoma = system: SK-MEL-2 melanoma
SN12C renal = system: SN12C renal
UO-31 renal = system: UO-31 renal
TK-10 renal = system: TK-10 renal
ACHN renal = system: ACHN renal
CAKI-1 renal = system: CAKI-1 renal
A498 renal = system: A498 renal
CCRF-CEM leukemia = system: CCRF-CEM leukemia
MOLT-4 leukemia = system: MOLT-4 leukemia

Structure (SMILES) | growth (SK-MEL-2 melanoma) | growth (SN12C renal) | growth (UO-31 renal) | growth (TK-10 renal) | growth (ACHN renal) | growth (CAKI-1 renal) | growth (A498 renal) | growth (CCRF-CEM leukemia) | growth (MOLT-4 leukemia)
Brc1ccc2[nH]cc(-c3cncn3CCc3ccccc3)c2c1 | 55.8% | 59.1% | 52.7% | -60.4% (active) | 65.7% | 35.4% | 29.3% | 57.9% | 48.6%
O=C(Nc1ccc(-c2ccc3c(c2)NC(=O)/C3=C\c2ccc[nH]2)cc1)NC1CC1 | 112% | 101% | 88.2% | 108% | 101% | 99.9% |  | 86.1% | 
O=C(Cn1c[n+](CC(=O)c2ccc([N+](=O)[O-])cc2)c2ccccc21)Nc1cccc2cccnc12 | 41.4% | 30% | 66% | 114% | 93.8% | 84.1% | 94.7% | 89.4% | 92.8%
CC(Sc1nc2ccccc2c(=O)n1CCc1ccc(S(N)(=O)=O)cc1)C(=O)Nc1ccc(Cl)cc1 (stereo unspecified) | 80.9% | 86.2% | 53.8% | 80.1% | 86.3% | 75.6% |  | 63.7% | 68.3%
COc1ccc(C/C(C)=C(/c2ccc(OCCCN(C)C)cc2)c2ccc(OC(C)=O)cc2)cc1 | 101% | 80.8% | 62.2% | 98.9% | 85% | 81.6% |  | 63.1% | 55.9%
CC(C)=CCC[C@](C)(O)[C@H]1CC[C@]2(C)[C@@H]1CC[C@@H]1[C@@]3(C)C/C(=C/c4ccccc4)C(=O)C(C)(C)[C@@H]3CC[C@]12C | 98.3% | 91% | 66.7% | 63.8% |  | 53.7% | 85.6% | 87.8% | 
Cc1ccc(-n2c3c(c(-c4ccccc4)c2-c2ccccc2)C2=NCCN2C=N3)cc1 | 99.3% | 85% | 68.9% | 144% |  | 72.9% |  | 98.5% | 92.9%
CCNc1nc2cc(Nc3ccnc4cc(Cl)ccc34)ccc2o1 | 81.2% | 79.3% | 70.2% | 81.9% | 88.2% | 71.9% | 47% | 76.8% | 
COC(=O)N[C@H]1CCc2c(Cl)c(OC)c(OC)c(OC)c2-c2ccc(SC)c(=O)cc21 | 42.4% | 21.1% | 22.7% | 45.9% | 30.9% | 15.1% |  | 1.53% (active) | 3.99% (active)
CNCCOc1nc2c3cnccc3cc(-c3cc(OC)c(OC)c(OC)c3)c2c2ccncc12 | -77.5% (active) | -36.9% (active) | -42.7% (active) | -34.2% (active) | -73.8% (active) | -31% (active) | -87.2% (active) | -13.1% (active) | -15.1% (active)
O=C(O)c1ccc2c(c1)C(=O)N(Cc1ccccc1)C2=O | 106% | 98.2% | 83% | 91.1% | 99.9% | 99.3% | 85.4% | 92.6% | 98.5%
CC(C)(C)c1cc(C=O)cc(C(C)(C)C)c1O | 96.2% | 104% | 103% | 93.2% | 105% | 113% | 105% | 14.3% | 14.8%
O=C(/C=C/c1ccc(Cl)cc1)c1ccc(NC(=O)N2CCN(c3cc4c(cc3F)c(=O)c(C(=O)O)cn4C3CC3)CC2)cc1 | 98.2% | 86.4% | 80.2% | 107% | 101% | 82.7% |  | 72.2% | 
O=C(/C=C(/C=C/c1csc2ccccc12)OB(F)F)/C=C/c1csc2ccccc12 | 73.1% | -9.88% (active) | -5.1% (active) | 23.7% | 7.13% (active) | 10.1% |  | -20.5% (active) | -18.6% (active)
COc1ccccc1/C=C1\Oc2cc(OCCN3CCCC3)ccc2C1=O | 106% | 88.8% | 66.3% | 97.9% | 94.2% | 94.3% |  | 54.7% | 68.7%
O=C(c1nc2ccccc2[nH]1)C1C(c2ccc(Br)cc2)C2CC3CCCC[C@H]3N2[C@@]12C(=O)Nc1cc(Cl)ccc12 (stereo partly specified) | 73.3% | 39.7% | 20.6% | 40.7% | 29.9% | 17.7% |  | 32% | 6.93% (active)
NC(=NCCCOc1ccc(F)cc1)Nc1ccc(I)cc1 | 84.1% | 81% | 59.2% | 73% | 73.5% | 74.5% |  | 79.3% | 40.9%
Cc1c(C(=O)NCCC(=O)NO)sc2ncnc(Nc3ccc(NC(=O)Nc4cccc(C(F)(F)F)c4)cc3)c12 | 109% | 100% | 87.1% | 140% | 102% | 99.3% |  | 98.8% | 106%
COc1cc2oc(-c3cccc(C(=O)Nc4ccc(Cl)cc4)c3)cc(=O)c2c(O)c1OC | 83.1% | 41.5% | 47% | 75.5% | 33.4% | 55% |  | 75.6% | 
N#Cc1cccc(-c2ccc3c(c2)NC(=O)/C3=C\c2ccc[nH]2)c1 | 81.2% | 87.6% | 65.6% | 32.3% | 57.8% | 51.8% |  | 69.7% | 68.2%
Cc1ccc(S(=O)(=O)NNC(=O)/C(=C\c2ccc(Cl)cc2)c2nc3ccccc3s2)cc1 | 99.4% | 92.5% | 75.1% | 132% | 97.7% | 83.8% |  | 83.6% | 
O=C(CNCCN1CCOCC1)N1c2cccc3cccc(c23)N(C(=O)CNCCN2CCOCC2)C1c1cn(-c2ccccc2)nc1-c1cccc([N+](=O)[O-])c1 | 96.5% | 79.4% | 65.1% | 108% | 88.7% | 66% | 84.5% | 17.5% | 48.5%
COc1ccc(C(=O)C2C(C#N)C(C#N)C3c4ccccc4C=CN23)cc1 (stereo unspecified) | 88.5% | 80.9% | 60.7% | 131% |  | 72.4% | 80.9% | 82.5% | 95.6%
OC(c1ccc(F)c(C(F)(F)F)c1)c1cnccc1NC1CCCCC1 (stereo unspecified) | 89.6% | 65.3% | 49.6% | 71.1% | 81.9% | 64.3% | 59.6% | 57.2% | 56%
CCCCCN1C=C/C(=C\C(=O)N(C)c2ccccc2Br)c2ccccc21 | 109% | 89.2% | 87.8% | 99.7% | 104% | 82.2% |  | 96% | 89.3%

— PubChem BioAssay (NCI)
